The source of these data is paper PMC4336329 (PLoS ONE, 2015).

Screen size: about 310,000 compounds; about 14,000 (4.5%) showed an effect of 50% or more. Effects have a minus sign here. This excerpt belongs to a sample that is enriched for strong results.
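Further: peak tail current of the secondary pulse compared with the same well before compound.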

The target of this test is human ether-à-go-go-related gene (hERG) potassium channel (human, UniProt Q12809). Put plainly: primary screen, population patch clamp on CHO cells stably expressing hERG; higher = less effect of the substance.
Sequence of human ether-à-go-go-related gene (hERG) potassium channel (Q12809 whole entry, looked up): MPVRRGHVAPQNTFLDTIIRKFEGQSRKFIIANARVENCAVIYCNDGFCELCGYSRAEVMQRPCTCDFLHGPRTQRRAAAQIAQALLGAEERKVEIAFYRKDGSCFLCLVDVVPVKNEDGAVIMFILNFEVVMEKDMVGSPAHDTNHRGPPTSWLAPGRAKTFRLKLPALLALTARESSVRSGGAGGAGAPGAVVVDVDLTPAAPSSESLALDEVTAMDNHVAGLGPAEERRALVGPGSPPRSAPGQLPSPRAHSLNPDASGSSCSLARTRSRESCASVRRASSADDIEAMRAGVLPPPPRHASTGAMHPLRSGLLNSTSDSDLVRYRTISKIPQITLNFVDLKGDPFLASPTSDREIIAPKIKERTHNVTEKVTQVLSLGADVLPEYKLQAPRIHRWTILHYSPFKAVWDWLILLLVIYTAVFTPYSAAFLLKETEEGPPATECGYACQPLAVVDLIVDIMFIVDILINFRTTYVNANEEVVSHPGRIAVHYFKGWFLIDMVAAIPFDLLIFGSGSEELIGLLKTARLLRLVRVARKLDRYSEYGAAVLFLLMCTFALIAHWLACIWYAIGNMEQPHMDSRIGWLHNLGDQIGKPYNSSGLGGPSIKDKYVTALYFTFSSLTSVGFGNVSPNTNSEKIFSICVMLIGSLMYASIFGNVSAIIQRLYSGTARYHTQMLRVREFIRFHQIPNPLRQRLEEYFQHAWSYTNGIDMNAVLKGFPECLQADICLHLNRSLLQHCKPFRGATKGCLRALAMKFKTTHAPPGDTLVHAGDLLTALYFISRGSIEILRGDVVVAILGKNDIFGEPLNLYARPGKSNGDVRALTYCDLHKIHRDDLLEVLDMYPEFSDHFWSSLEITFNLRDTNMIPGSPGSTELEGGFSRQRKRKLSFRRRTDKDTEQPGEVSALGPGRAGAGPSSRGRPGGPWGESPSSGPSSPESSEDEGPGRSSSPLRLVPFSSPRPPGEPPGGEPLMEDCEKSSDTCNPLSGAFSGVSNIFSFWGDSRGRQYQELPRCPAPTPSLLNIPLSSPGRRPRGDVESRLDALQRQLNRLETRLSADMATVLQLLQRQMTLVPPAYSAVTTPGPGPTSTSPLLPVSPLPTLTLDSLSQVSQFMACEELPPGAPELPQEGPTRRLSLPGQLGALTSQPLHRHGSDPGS
For `CCc1ccc(NC(=O)c2cnn(-c3ccccc3)c2C)cc1`, the “hERG current change (%, negative = inhibition) at 10uM” value is listed as 2.7%.

On to `Cc1ccc(CNc2nc(-c3cccs3)nc3ccccc23)cc1`, for which the “hERG current change (%, negative = inhibition) at 10uM” value is 12.1%. Take `O=C(NCCCN1CCCC1=O)Nc1ccc(Cl)cc1`: the “hERG current change (%, negative = inhibition) at 10uM” value amounted to 2.13%. With `COc1ccc(/C=N/n2cnc3c(sc(=S)n3-c3ccccc3)c2=O)cc1`, the “hERG current change (%, negative = inhibition) at 10uM” value stood at 13.4%.

Take `CC(C)(C)NC(=O)CSc1ncccc1-c1nc2ccccc2[nH]1`: the “hERG current change (%, negative = inhibition) at 10uM” value is given as -4.73%. As to `O=C(CN1CCN(CCN2C(=O)c3cccc4cccc(c34)C2=O)CC1)c1ccc(F)cc1`, the “hERG current change (%, negative = inhibition) at 10uM” value stood at -42.4%. `O=C(O/N=C(/c1ccccc1)c1ccncc1)c1ccccc1[N+](=O)[O-]`: the “hERG current change (%, negative = inhibition) at 10uM” value is reported as -14%.

As for `CC(=O)c1c(C)[nH]c(C(=O)Nc2nc(-c3ccc(-c4ccccc4)cc3)cs2)c1C`, the “hERG current change (%, negative = inhibition) at 10uM” value came to 19.3%. Consider `O=C(NCCCc1ccccc1)c1ccccc1O`, for which the “hERG current change (%, negative = inhibition) at 10uM” value is on record as -0.415%. In the case of `COc1ccc(-n2c(CN3CCN(c4ccc(F)cc4)CC3)nc3ccc([N+](=O)[O-])cc3c2=O)c(OC)c1`, the “hERG current change (%, negative = inhibition) at 10uM” value is -44.6%. The value for `O=C(Nc1nnc(SCc2ccc(F)cc2)s1)c1cccnc1Cl` was 2.48%; that for `Cc1ccc2cc(CNC(C)(C)C)c(=O)[nH]c2c1` was -19%; that for `CCCCn1c(SCc2nc(N)nc(Nc3ccccc3C)n2)nc2ccccc2c1=O` was -1.63%. For the compound `COC(=O)c1ccc(CN2CCCC(C(=O)c3cc(F)ccc3OC)C2)cc1` (stereo not shown), the “hERG current change (%, negative = inhibition) at 10uM” value is given as -68%.

Regarding `CCOC(=O)c1ccc(S(=O)(=O)N2CCN(CC(O)COc3cccc(C(C)=O)c3)CC2)cc1.O=C(O)C(=O)O` (stereo not shown), the “hERG current change (%, negative = inhibition) at 10uM” value is -6.64%. Consider `CC(=O)c1ccc(OCC(=O)Nc2ccccc2N2CCCC2)cc1`, for which the “hERG current change (%, negative = inhibition) at 10uM” value is listed as -2.74%. On to `Fc1ccccc1C1CCN(Cc2nc(CC3CC3)no2)C1` (stereo not shown), for which the “hERG current change (%, negative = inhibition) at 10uM” value was 2.1%.

On to `Cc1[nH]c2ccccc2c(=O)c1CN1CCCCCC1`, for which the “hERG current change (%, negative = inhibition) at 10uM” value is on record as -7.41%. For `CCc1noc(C)c1C(=O)OC(C)C(=O)Nc1cc([N+](=O)[O-])ccc1OC` (stereo not shown), the “hERG current change (%, negative = inhibition) at 10uM” value is -53.1%. With `NS(=O)(=O)c1ccc(CCNC(=O)c2ccc(Cl)cc2[N+](=O)[O-])cc1`, the “hERG current change (%, negative = inhibition) at 10uM” value is recorded as 16.7%. The value for `COc1ccc(CN2CCN(C(=O)C3CCC(CNS(=O)(=O)c4ccc(C)cc4)CC3)CC2)c(OC)c1OC` (stereo not shown) was -27.5%. With `CN1CCN(c2ccc(NC(=O)c3ccc(Cl)cc3)cn2)CC1`, the “hERG current change (%, negative = inhibition) at 10uM” value is on record as -53.1%.

Turning to `CN(C)CCCN(C(=O)c1ccc(C(=O)c2ccccc2)cc1)c1nc2ccc(F)cc2s1`, the “hERG current change (%, negative = inhibition) at 10uM” value is listed as -74.9%. The value for `CCO.NCCc1c[nH]c2ccc(C(N)=O)cc12.O=C([O-])/C=C\C(=O)[O-]` was 11.6%; that for `CCN(Cc1ccccc1)C(=O)CN1C(=O)c2ccccc2S1(=O)=O` was -3.97%. With `Cc1cccc(N2CCN(C(=O)CC(NC(=O)c3ccccc3Cl)c3ccccc3)CC2)c1C` (stereo not shown), the “hERG current change (%, negative = inhibition) at 10uM” value was -59.9%. For `c1ccc(CNCC2COc3ccccc3O2)cc1` (stereo not shown), the “hERG current change (%, negative = inhibition) at 10uM” value was 8.17%.

For `Cc1ccc(CNC(=O)c2cc(S(=O)(=O)N3CCOCC3)cn2C)cc1`, the “hERG current change (%, negative = inhibition) at 10uM” value is reported as -12.5%. Regarding `CCOC(=O)N1CCC(NC(=O)c2ccc3c(=O)n4c(nc3c2)CCCC4)CC1`, the “hERG current change (%, negative = inhibition) at 10uM” value amounted to 12%. Consider `Cc1ccsc1C(=O)NCC(C)(C)N1CCOCC1`, for which the “hERG current change (%, negative = inhibition) at 10uM” value is -9.41%.

On to `CCOc1ccc(CN(C(=O)c2oc3cc(C)ccc3c2C)C2CCS(=O)(=O)C2)cc1` (stereo not shown), for which the “hERG current change (%, negative = inhibition) at 10uM” value was -10%. With `Cc1ccc(S(=O)(=O)N(C)C)cc1NC(=O)C(C)OC(=O)C1CCCC1` (stereo not shown), the “hERG current change (%, negative = inhibition) at 10uM” value is reported as -61.2%. For `Cc1cccc(OC(C)C(=O)Nc2ccccc2C(=O)N2CCCCC2)c1` (stereo not shown), the “hERG current change (%, negative = inhibition) at 10uM” value came to -0.472%.

`COc1ccc(OCC(=O)Nc2cccc(-c3nc4ccccc4[nH]3)c2)cc1`: the “hERG current change (%, negative = inhibition) at 10uM” value is given as -55.9%. In the case of `CC1CCN(c2ccccc2NC(=O)c2ccc(C#N)cc2F)CC1`, the “hERG current change (%, negative = inhibition) at 10uM” value was found to be 5.07%. As to `O=C(Cn1c(=O)n(Cc2ccco2)c(=O)c2ccccc21)NCC1CCCO1` (stereo not shown), the “hERG current change (%, negative = inhibition) at 10uM” value was 2.5%. Take `FC(F)(F)c1ccccc1CN1CCN(C2CCCCCC2)CC1.O=C(O)C(=O)O`: the “hERG current change (%, negative = inhibition) at 10uM” value came to -49.3%.

Consider `OC(CN1CCN(c2ccc(C(F)(F)F)cn2)CC1)c1ccccc1` (stereo not shown), for which the “hERG current change (%, negative = inhibition) at 10uM” value is listed as -26.5%. With `CCOC(=O)c1cn2nc(Oc3cccc(C(F)(F)F)c3)ccc2n1` the figure was -6.27%; with `COc1ccc(S(=O)(=O)N2N=C(c3cccc(NS(C)(=O)=O)c3)CC2c2ccco2)cc1` (stereo not shown), -3.61%. Regarding `CCOC(=O)C1(Cc2cccc(OC)c2)CCN(CC2CC=CCC2)CC1` (stereo not shown), the “hERG current change (%, negative = inhibition) at 10uM” value was -71.7%. With `Cc1c(Cl)c([N+](=O)[O-])nn1Cc1ccc(C(=O)N/N=C\c2cc(Cl)ccc2O)o1` the figure was 14.9%; with `Cc1ccccc1NC(=O)Cc1nc(COC(=O)c2ccc(Cl)nc2)cs1`, 2.75%. With `COc1ccccc1N(CC1CO1)S(=O)(=O)c1ccc(C)cc1` (stereo not shown), the “hERG current change (%, negative = inhibition) at 10uM” value is given as 18.9%.

On to `CCOc1ccc(C(CC(=O)O)NS(=O)(=O)c2ccc(C)cc2)cc1OC` (stereo not shown), for which the “hERG current change (%, negative = inhibition) at 10uM” value was 10.3%. With `Cc1csc(C2=C(O)CN(CCc3ccccc3)C2=N)n1` the figure was 1.95%; with `O=C(O)C1Cn2c(nc3c(c2=O)C2(CCCC2)Cc2ccccc2-3)S1` (stereo not shown), 17.3%; with `CCN(CC)CCN(C(=O)C1=COCCO1)c1nc2cc3c(cc2s1)OCO3.Cl`, -72%.

For `O=C(NCc1ccc(Cl)cc1)C1C2C=CC3(CN(Cc4cccnc4)C(=O)C13)O2` (stereo not shown), the “hERG current change (%, negative = inhibition) at 10uM” value was -7.1%. For `Cc1cccn2c(=O)c(C=NCc3ccccc3)c(NCCO)nc12`, the “hERG current change (%, negative = inhibition) at 10uM” value is given as 0.417%.

For `O=S1(=O)N=C(N(CCO)/N=C/c2ccc(Cl)cc2)c2ccccc21`, the “hERG current change (%, negative = inhibition) at 10uM” value turned out to be 4.3%. Take `COc1ccc([N+](=O)[O-])cc1NC(=O)C(C)Sc1nc(C)c(C)c(C)n1` (stereo not shown): the “hERG current change (%, negative = inhibition) at 10uM” value was found to be -44.4%.

Regarding `CCOC(=O)c1cn(Cc2ccccc2)nc1-c1ccccc1`, the “hERG current change (%, negative = inhibition) at 10uM” value is recorded as -8.37%. With `CCN1CCCC1CNC(=O)c1ccc(Sc2ccc(F)cc2)c([N+](=O)[O-])c1` (stereo not shown) the figure was -66.5%.

As for `CC(OC(=O)c1cc2sccc2n1C)C(=O)NCC1CCCO1` (stereo not shown), the “hERG current change (%, negative = inhibition) at 10uM” value turned out to be 0.798%.
